Pf Dd2 growth = P. falciparum Dd2 growth inhibitors, primary screen, SYBR Green fluorescence, single dose replicates | 72 h; stronger effect = lower value | 2.3% of 94,000 active | activity change, % at 10 µM; in the data active means activity change below about -80%; inconclusive means no clear call, values can overlap the other calls
C diff growth = C. difficile growth inhibitors, primary screen, HTS; Clostridium difficile clinical isolate growth, OD600, 24 h; stronger effect = lower value; growth activity, negative = inhibition, % at 16 µg/mL (by protocol); 0.25% of 86,000 active; AID 1259249, 2017;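 active means mean growth activity at or below -80% and every replicate also at or below -80%; inconclusive means mean at or below -80% but some replicate above -80%; inactive means mean growth activity above -80%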;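 further: 0% = DMSO wells and -100% = levofloxacin 16 µg/mL wells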
An asterisk follows results filed as active; u = inconclusive; x = no result given. Compounds with a hit are over-represented: about 2.3% of the library has one in this group of screens.

SMILES | Pf Dd2 growth | C diff growth
C[C@H](CO)N1C[C@H](C)[C@@H](CN(C)C(=O)Nc2ccccc2)Oc2ccc(NC(=O)Nc3ccc4c(c3)OCO4)cc2CC1=O | 6.1 | -14.5
O=C(Nc1cccc(F)c1)N1CCCCN2[C@H](CO)[C@H](c3ccc(C#Cc4ccccc4)cc3)[C@@H]2C1 | -81.8* | -14.0
C[C@@H]1CN([C@@H](C)CO)C(=O)c2cccc(NC(=O)CCCCCC(=O)Nc3ccccc3N)c2O[C@H]1CN(C)Cc1ccc(-c2ccccc2)cc1 | -90.7* | -5.2
O=C(C[C@H]1CC[C@@H]2NC[C@@H](O)COC[C@H]2O1)Nc1nccs1 | x | -4.1
Cc1ccc(S(=O)(=O)N(C)C[C@H]2OCc3ccccc3-c3c(n(C)c4ccccc34)C(=O)N([C@@H](C)CO)C[C@H]2C)cc1 | -86.5* | x
CO[C@@H]1CN(C)C(=O)c2ccc(NC(=O)Nc3ccc(F)cc3)cc2OC[C@@H](C)N(C(=O)c2cnccn2)C[C@H]1C | -61.6 | x
C[C@@H]1CN([C@H](C)CO)C(=O)c2cc(NC(=O)Nc3cccc4ccccc34)ccc2O[C@@H](C)CCCCO[C@H]1CN(C)Cc1ccc(C(F)(F)F)cc1 | -84.9* | 9.3
N#C[C@@H]1[C@@H](c2ccc(-c3cccc(F)c3)cc2)[C@H](CO)N1C(=O)c1cccnc1 | 2.5 | 7.7
C[C@@H]1CCCCO[C@@H](CN(C)C(=O)NC2CCCCC2)[C@H](C)CN([C@@H](C)CO)C(=O)c2cc(NC(=O)Nc3ccccc3)ccc2O1 | -18.4 | 1.5
COc1ccc2c3c(n(C)c2c1)[C@H](CO)N(Cc1ccc(Cl)cc1)CC31CCN(CC2CC2)CC1 | -87.9* | 14.8
COc1ccc(S(=O)(=O)Nc2cccc3c2O[C@H](CN(C)Cc2ccc(C(=O)Nc4ccccc4N)cc2)[C@H](C)CN([C@@H](C)CO)C3=O)cc1 | -86.1* | 2.1
C[C@@H]1CN([C@@H](C)CO)C(=O)c2cc(NC(=O)CCC(F)(F)F)ccc2O[C@@H](C)CCCCO[C@@H]1CN(C)Cc1ccc(C(=O)O)cc1 | 41.9 | -1.7
Cn1cnc(CCNC(=O)C[C@@H]2CC[C@H]3[C@@H](COC[C@H](O)CN3C(=O)Nc3ccc(F)cc3)O2)c1 | 12.2 | x
COc1ccc2c3c([nH]c2c1)[C@H](CO)N(Cc1cccc(Cl)c1)CC31CCN(C(C)=O)CC1 | -89.1* | -0.6
COc1cccc(CN2[C@@H]3CNC[C@H]2C3c2ccc(/C=C/c3ccccc3)cc2)c1 (some centres not stated) | -48.2 | 38.6
C[C@H]1CN([C@@H](C)CO)C(=O)c2cccc(NC(=O)c3ccncc3)c2O[C@@H]1CN(C)S(=O)(=O)c1ccc(F)cc1 | 10.5 | -0.6
C[C@@H]1CCCCO[C@@H](CN(C)C(=O)Nc2ccc3c(c2)OCO3)[C@@H](C)CN([C@@H](C)CO)C(=O)c2cc(NC(=O)Nc3ccc(C(F)(F)F)cc3)ccc2O1 | -92.3* | 12.2
C[C@@H]1CCCCO[C@@H](CN(C)S(=O)(=O)c2ccccc2)[C@@H](C)CN([C@@H](C)CO)C(=O)c2cc(NC(=O)Nc3ccc(F)cc3)ccc2O1 | -80.9* | 7.9
C[C@@H]1CN([C@H](C)CO)C(=O)Cc2cc(NC(=O)Cn3cnnn3)ccc2O[C@H]1CN(C)C(=O)Nc1cccc2ccccc12 | 3.0 | -10.2
CO[C@@H]1CN(C)C(=O)c2cc(NC(=O)c3nc4ccccc4s3)ccc2OC[C@@H](C)N(Cc2cccnc2)C[C@@H]1C | -19.7 | x
C[C@@H]1CCCCO[C@H](CN(C)Cc2ccc(C(=O)O)cc2)[C@H](C)CN([C@@H](C)CO)C(=O)c2cc(NC(=O)NC3CCCCC3)ccc2O1 | 8.7 | 1.4
CC(C)CC#Cc1ccc2c(c1)O[C@@H](CN(C)Cc1cccc(F)c1)[C@@H](C)CN([C@H](C)CO)S2(=O)=O | -44.2 | 22.3
COc1ccc(S(=O)(=O)N(C)C[C@@H]2OCCCC[C@@H](C)Oc3ccc(NC(=O)Nc4ccc5c(c4)OCO5)cc3C(=O)N([C@H](C)CO)C[C@@H]2C)cc1 | -84.3* | 11.6
CCCC(=O)Nc1ccc2c(c1)OC[C@@H](C)N(Cc1cccc(F)c1)C[C@H](C)[C@@H](OC)CN(C)C2=O | -56.3 | x
COc1ccc(NC(=O)N(C)C[C@H]2OCCCC[C@@H](C)Oc3ccc(NC(=O)Nc4cccc5ccccc45)cc3C(=O)N([C@@H](C)CO)C[C@H]2C)cc1 | -75.6 | -1.4
SMILES | Pf Dd2 growth | C diff growth
COc1cccc(NC(=O)N(C)C[C@H]2OCc3ccccc3-c3c(n(C)c4ccccc34)C(=O)N([C@H](C)CO)C[C@H]2C)c1 | -48.7 | -8.8
C[C@@H]1CN([C@H](C)CO)C(=O)c2cc(NC(=O)Nc3ccc4c(c3)OCO4)ccc2O[C@@H](C)CCCCO[C@H]1CN(C)Cc1ccncc1 | -17.3 | -1.3
C[C@H]1CN([C@@H](C)CO)S(=O)(=O)c2ccc(C#Cc3cccnc3)cc2O[C@H]1CN(C)C | -9.0 | -3.4
C[C@@H]1CN([C@@H](C)CO)C(=O)c2cc(NC(=O)Nc3ccc(F)cc3)ccc2O[C@@H](C)CCCCO[C@H]1CN(C)CC1CCCCC1 | -77.6 | 7.0
CO[C@H]1CN(C)C(=O)c2cc(NC(=O)NC(C)C)ccc2OC[C@@H](C)N(CC2CC2)C[C@@H]1C | -38.6 | -0.8
C[C@@H]1CN([C@H](C)CO)C(=O)c2cc(C#Cc3cccc(F)c3)cnc2O[C@H]1CN(C)C(=O)c1ccccc1F | -84.6* | -5.7
COc1ccc(NC(=O)N(C)C[C@H]2OCCCC[C@H](C)Oc3ccc(NC(=O)NC(C)C)cc3C(=O)N([C@H](C)CO)C[C@@H]2C)cc1 | -29.2 | -1.0
C[C@@H]1CN([C@H](C)CO)C(=O)c2cc(NC(=O)C3CCCCC3)ccc2O[C@@H](C)CCCCO[C@@H]1CN(C)CC1CCCCC1 | -38.0 | -1.1
C[C@H]1CCCCO[C@@H](CN(C)C(=O)Nc2ccc(C(F)(F)F)cc2)[C@@H](C)CN([C@@H](C)CO)C(=O)c2cc(NC(=O)Nc3cccc4ccccc34)ccc2O1 | -1.4 | -18.3
C[C@@H]1CN([C@@H](C)CO)C(=O)Cc2cc(NC(=O)CCCCCC(=O)Nc3ccccc3N)ccc2O[C@@H]1CN(C)Cc1ccc(-c2ccccc2)cc1 | -58.3 | -2.4
CCCNC(=O)N1CC2(CN(C(=O)CN(C)C)C2)c2c(n(C)c3cc(OC)ccc23)[C@H]1CO | 33.0 | 2.7
COc1ccc(C#Cc2ccc3c(c2)O[C@@H](CN(C)S(=O)(=O)c2ccccc2F)[C@@H](C)CN([C@H](C)CO)S3(=O)=O)cc1 | -88.3* | 0.2
COc1ccc(NC(=O)N2CC[C@H]3[C@@H]2c2cc(Br)ccc2N(C)[C@H]3CO)cc1 | -6.7 | -98.5*
C[C@H](CO)N1C[C@H](C)[C@H](CN(C)S(=O)(=O)c2ccc(C(F)(F)F)cc2)OCc2ccccc2-c2ccccc2C1=O | -85.0* | 4.7
COc1ccccc1-c1ccccc1[C@@H]1[C@@H](C#N)N(C(=O)C2CC2)[C@@H]1CO | -97.6* | -5.3
C[C@@H]1CN([C@@H](C)CO)C(=O)c2cc(NC(=O)CCCN(C)C)ccc2O[C@@H](C)CCCCO[C@H]1CN(C)Cc1ccc(C(F)(F)F)cc1 | -84.0* | 2.4
COc1ccc2c3c(n(C)c2c1)[C@H](CO)N(Cc1ccc2c(c1)OCO2)CC31CN(C)C1 | 45.7 | x
CN1c2ccc(-c3ccccc3)cc2[C@@H]2[C@@H](CCN2C(=O)c2ccc3c(c2)OCO3)[C@@H]1CO | -3.7 | -1.9
COc1ccc(-c2ccccc2[C@H]2[C@@H](CO)N(C(=O)NC(C)C)[C@H]2C#N)cc1 | 28.3 | 11.5
COc1ccc2c3c(n(C)c2c1)[C@@H](CO)N(C(=O)Nc1ccc(F)cc1)CC31CN(C)C1 | 25.6 | x
CNC(=O)C[C@@H]1CC[C@H]2[C@H](COc3ccc(NC(=O)Nc4cccc(Cl)c4)cc3C(=O)N2C)O1 | 2.0 | -4.0
COc1ccc(-c2ccc([C@H]3[C@H](C#N)N(C(=O)c4cccnc4)[C@H]3CO)cc2)cc1 | -90.8* | -3.4
Cc1noc(C)c1S(=O)(=O)Nc1ccc2c(c1)CC(=O)N([C@H](C)CO)C[C@H](C)[C@H](CN(C)S(=O)(=O)c1ccccc1)O2 | -16.5 | 4.0
C[C@@H]1CCCCO[C@@H](CN(C)C(=O)Nc2ccc(F)cc2)[C@H](C)CN([C@H](C)CO)C(=O)c2cc(NS(=O)(=O)c3ccc(F)cc3)ccc2O1 | -52.7 | 4.3
COc1ccc2c3c(n(C)c2c1)[C@H](CO)N(C(=O)Nc1ccc(F)cc1)CC31CN(Cc2cccnc2)C1 | -89.4* | 2.6

Assay outcomes: PubChem BioAssay, Broad Institute
